Screens: PubChem, Columbia University Molecular Screening Center
HUVEC tox TNFa – HUVEC cytotoxicity counter-screen, TNF alpha stimulated; HUVEC TNFalpha-stimulated, Hoechst cell count, imaging; cell count reduction, % at 2 µM; AID 848; 93,000 tested, 0.17% active;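 active = cell count reduction exceeding the screen mean by over 5 SD, scaled to untreated wells per plate, cut at about 78% in these data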;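 also: cells counted after 24 h of TNF alpha exposure following the 1 h pretreatment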
NFkB transloc pot – enhances IL-1B driven NFkB nuclear translocation; HUVEC IL-1B NFkB p65 nuclear translocation imaging; activation, % at 2 µM; 94,000 tested, 0.3% active; AID 819;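 active = activation above 40%, about the mean plus 3 SD, also judged a hit on visual image review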;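 also: percent activation is computed from the nuclear over cytoplasmic p65 intensity ratio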
NFkB transloc inh – blocks IL-1B driven NFkB nuclear translocation in HUVEC cells. HUVEC IL-1B NFkB p65 nuclear translocation imaging. inhibition, % at 2 µM. 94,000 tested, 0.43% active;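 active = inhibition above about 30% together with a positive call from visual inspection of the well image, limit read from the data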;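 also: nuclear over cytoplasmic p65 intensity ratio measured by imaging; 0% = IL-1B stimulated DMSO wells and 100% = unstimulated DMSO wells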
HUVEC tox IL1B – toxic to HUVEC cells under IL-1B stimulation | AID 845 | cell count reduction, % at 2 µM | HUVEC cell count loss, Hoechst imaging, IL-1B stimulated | 94,000 tested, 0.41% active;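 active = cell count reduction more than 3 SD above the screen-wide mean, cut at about 70% in these data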;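 also: normalized per plate to untreated control cells as the no-loss baseline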
VCAM1 TNFa inh – reduces TNF alpha induced VCAM1 expression in HUVEC; HUVEC TNFa-induced VCAM-1 immunofluorescence, high-content imaging; inhibition, % at 2 µM; 95,000 tested, 0.48% active; AID 802;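 active = inhibition above the batch mean plus 3 SD, with images confirmed as a hit by eye, cut at about 37% in these data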;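 also: 0% = TNF-stimulated DMSO wells and 100% = unstimulated control wells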
The depositor's hits bear a star; · = no result given. Shown are actives, neighbours in structure and some others; about 1.5% of the full set was active somewhere.

SMILES	HUVEC tox TNFa	NFkB transloc pot	NFkB transloc inh	HUVEC tox IL1B	VCAM1 TNFa inh
CC(C)c1nnc(-c2ccc(Cl)cc2)c(N(C)C)n1	-11	·	·	·	15
CCOc1ccc(OCCSc2nc3ccccc3o2)cc1	12	-42	42*	4	14
CCCCn1nnnc1NCc1ccc(OC)c(OC)c1	2	10	-10	-56	15
COCCNC(=O)CN(C(=O)Cn1nnc2ccccc21)c1ccc(F)c(Cl)c1	·	1	-1	-12	·
CC(Nc1ccccc1)c1cc(Cl)ccc1O (stereo not drawn)	0	-91	91*	89*	5
CCn1c(SCC(=O)N2c3ccccc3CC2C)nnc1-c1ccco1 (stereo not drawn)	0	-45	45*	-13	15
COc1cc(C2/C(=C(/O)c3ccc(OCC(C)C)cc3)C(=O)C(=O)N2CCN(C)C)ccc1O (stereo not drawn)	-14	41*	-41	-97	-5
COc1cc(-c2nnc3n2N=C(c2ccccc2)CS3)cc(OC)c1OC	-2	0	0	-18	54*
COC(=O)C(O)(CC(=O)Nc1ccc(Cl)cc1Cl)C(F)(F)F (stereo not drawn)	5	-8	8	10	-17
C=CCn1nnc2sc3c(c2c1=O)CCC(C)C3 (stereo not drawn)	-10	-48	48*	-47	6
CCOC(=O)CSc1nnc(Cc2ccccc2)n1CC1CCCO1 (stereo not drawn)	-8	52*	-52	14	10
Cc1nc2nc[nH]n2c(=O)c1CC(=O)O	-31	-4	4	-5	-5
Cc1ccc(CNC(=O)c2ccc(Br)o2)cc1	-28	8	-6	-96	-7
CCOC(=O)c1ccc(NC(=O)Cn2nnc(-c3ccccc3)n2)cc1	98*	4	-4	-8	88*
CCOC(=O)N/N=C/c1ccc(C)o1	-2	-33	33*	-12	-10
O=C(CSc1ncn[nH]1)Nc1ccccc1Sc1ccccc1	-23	-6	6	-5	-16
CN(Cc1ccccc1)S(=O)(=O)c1ccc(NC(=S)NC(=O)C2CCCC2)cc1	16	-3	3	24	48*
Cn1c(SCC(=O)NC(C)(C)C)nc(O)cc1=O	16	-3	3	-2	-14
Cc1ccc(NC(=O)c2oc3c(c2C)C(=O)CC(C)(C)C3)cc1	-3	21	-21	-47	97*
Cc1ccc(C(=O)O/N=C/c2c(C(F)(F)F)nn(C)c2Sc2ccc(Cl)cc2)cc1	6	19	-20	12	-11
Cc1csc(NC(=O)CSc2nnc(-c3ccc(S(=O)(=O)N4CCCC4)cc3)o2)n1	73	0	0	0	73*
CCOc1cc(/C=C\[N+](=O)[O-])ccc1OCC(=O)Nc1ccccc1C	-2	-9	9	46	11
COc1ccc(-c2cc(C(F)(F)F)n3nc(C(=O)O)nc3n2)cc1	-17	3	-3	-20	9
COC(=O)c1c(-c2ccccc2)csc1NC(=O)CSc1ncnc2sc(C)c(C)c12	-31	12	-12	89*	-5
COc1ccc(C2=Nn3c(nnc3-c3ccccn3)SC2)cc1OC	-31	18	-18	-220	-1
SMILES	HUVEC tox TNFa	NFkB transloc pot	NFkB transloc inh	HUVEC tox IL1B	VCAM1 TNFa inh
CCN1CCCC1Cn1cnc2c([nH]c3ccc(Cl)cc32)c1=O (stereo not drawn)	-41	4	-4	-3	-6
COc1ccc(N=C2S/C(=C\c3ccc(N4CCOCC4)o3)C(=O)N2CCc2c[nH]c3ccccc23)cc1	12	-48	48*	8	2
O=C(CSc1nnc(-c2ccccc2)n1Cc1ccco1)Nc1ccc2c(c1)OCCO2	-8	5	-5	1	-9
O=c1c2ccccc2nnn1CSc1ncnc2ccccc12	54	17	-17	-18	46*
Cc1cccc2cc(C#N)c(SCC(=O)N3CC(=O)Nc4ccccc43)nc12	60	-9	9	29	94*
CC(=O)Nc1ccc(S(=O)(=O)NCCc2ccc(S(N)(=O)=O)cc2)cc1	-23	-30	30*	-14	-20
O=C(O)CCC(=O)NC1CCCCC1NC(=O)CCC(=O)O (stereo not drawn)	-4	13	-13	-19	-1
CC1=NN(c2ccccc2)C(=O)C1(C)C	0	-50	50*	-1	7
O=C(CSc1nccn1-c1ccccc1)NCc1ccc2c(c1)OCO2	6	-26	26	11	11
O=C1c2cccc3c([N+](=O)[O-])ccc(c23)C(=O)N1c1ccc(Cl)cn1	30	-30	30*	83*	69*
CCN(CC)c1ccc(-c2nn3c(-c4ccccc4OC)nnc3s2)cc1	72	-29	29	71*	97*
O=C(CSc1nnc(Cn2nnc(-c3ccccc3)n2)n1-c1ccccc1)Nc1ccccc1	14	-1	1	6	-18
CC(CC(=O)NC1CCSC1=O)c1ccccc1 (stereo not drawn)	-3	11	-10	6	20
CCOC(=O)c1c(Nc2nc(C)c(C(=O)NC)s2)sc(C)c1C	-26	0	0	-16	-3
c1ccc(-c2csc(Nc3ccc4c(c3)OCCO4)n2)cc1	-27	-44	44*	-112	-8
CC12CCC(C(=O)N(CSC(=S)N/N=C\c3ccccc3)C1=O)C2(C)C (stereo not drawn)	5	-3	3	12	8
CCOc1cc(N2CCOCC2)c(OCC)cc1NC(=O)CSc1cccc[n+]1[O-]	10	70*	-70	-13	-1
CCCc1cc(=O)[nH]c(SCC(=O)Nc2nonc2N)n1	-34	5	-5	10	86*
O=C(Cn1c(-c2cncs2)nc2ccccc21)NCc1ccccc1	5	-2	2	90*	1
CC12CCC(C(=O)N(CSC(=S)N/N=C\c3ccccc3Cl)C1=O)C2(C)C (stereo not drawn)	1	-99	100*	95*	22
CN(C)S(=O)(=O)c1cccc(C(=O)OCC(=O)Nc2ccccc2OC(F)F)c1	-21	-6	6	-2	-16
COc1ccc(/C=C/C(=O)c2cc(F)ccc2OC(=O)c2ccccc2)cc1OC	76	-24	24	53	97*
CCOC(=O)CNC(=O)CSc1nnc(SCC(=O)NCC(=O)OCC)s1	-28	54*	-54	-2	0
COc1ccc2nc(C)c3cc(C)oc3c2c1	-13	8	-8	87*	1
O=C1CCCc2c1[nH]c1ccccc21	·	-6	6	-10	·
Oc1ccc(Nc2nc3ccccc3nc2Nc2ccc(O)cc2)cc1	·	-23	23	2	94*
COc1ccc(CSc2nc(C)cc(=O)[nH]2)cc1	-12	5	-5	-20	-7
Nc1ncnc2nc(Sc3ccc(Cl)cc3)[nH]c12	-10	-34	34*	6	8
CCOC(=O)c1cnn(-c2ncnc3sc(CC)cc23)c1N	-17	8	-8	0	10
